Measurements taken from paper PMC5540273 (PLoS ONE, 2017).

Legend:
Details in all cases: concentration: 1 μM, replicates: in singlicate; n = 1
[1] = system: NEK4
[2] = system: NEK5
[3] = system: NEK6
[4] = system: NEK7
[5] = system: NEK9
[6] = system: T1, NIK
T1 construct: gene MAP3K14

[7] = system: T2, NIM1
T2 construct: gene MGC42105

[8] = system: NLK
[9] = system: T3, OSR1
T3 construct: gene OXSR1

[10] = system: PAK1
[11] = system: PAK2
[12] = system: PAK3
[13] = system: PAK4
[14] = system: PAK6
[15] = system: PAK7
[16] = system: T4, PCTK1
T4 construct: gene CDK16

[17] = system: T5, PCTK2
T5 construct: gene CDK17

[18] = system: T6, PCTK3
T6 construct: gene CDK18

[19] = system: PDGFRA
[20] = system: PDGFRB
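Also: KINOMEscan kinase panel screen.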

SMILES | %Inh [1] | %Inh [2] | %Inh [3] | %Inh [4] | %Inh [5] | %Inh [6] | %Inh [7] | %Inh [8] | %Inh [9] | %Inh [10] | %Inh [11] | %Inh [12] | %Inh [13] | %Inh [14] | %Inh [15] | %Inh [16] | %Inh [17] | %Inh [18] | %Inh [19] | %Inh [20]
CCn1c(-c2ccoc2)nc2cnccc21 [SB-733887] | 22% | 4% | 5% | 0% | 0% | 21% | 11% | 7% | 9% | 12% | 19% | 0% | 0% | 0% | 0% | 9% | 0% | 1% | 63% | 9%
Cc1nnc(-c2ccc(C)c(-c3ccc(C(=O)O)cc3)c2)o1 [GW608005] | 14% | 2% | 0% | 5% | 2% | 26% | 13% | 0% | 2% | 8% | 9% | 0% | 0% | 0% | 0% | 0% | 0% | 2% | 0% | 4%
CCc1ccc(-c2ccc3c(c2)-c2nn(C)cc2S(=O)(=O)N3C)cc1 | 0% | 0% | 0% | 0% | 0% | 0% | 0% | 0% | 0% | 0% | 11% | 0% | 0% | 9% | 0% | 0% | 0% | 0% | 0% | 0%
C[C@@H]1CC[C@H](C(=O)NC2CCCCC2)CN1c1cc(-c2ccc3c(N)n[nH]c3c2)nc(N)n1 [GSK2291363] | 18% | 22% | 26% | 0% | 25% | 32% | 14% | 7% | 17% | 15% | 17% | 0% | 0% | 3% | 17% | 2% | 10% | 32% | 0% | 34%
CCC(=O)c1c(-c2ccccc2)c2cc(Cl)ccc2c(=O)n1Cc1cc(S(C)(=O)=O)n(CCC(C)(C)O)n1 | 0% | 17% | 14% | 1% | 0% | 0% | 0% | 0% | 0% | 20% | 8% | 21% | 6% | 0% | 2% | 29% | 21% | 13% | 0% | 0%
Cc1cccc(-c2cc(-c3c[nH]nc3-c3ccccn3)ccn2)c1 [GW679395] | 0% | 7% | 0% | 0% | 0% | 19% | 6% | 32% | 0% | 24% | 22% | 1% | 0% | 0% | 0% | 5% | 0% | 1% | 0% | 61%
COc1ccc(-n2cnc3c(N)ncnc32)cc1 [SKF-97236] | 0% | 0% | 5% | 0% | 17% | 0% | 12% | 0% | 14% | 0% | 0% | 28% | 0% | 16% | 0% | 0% | 0% | 0% | 63% | 95.1%
CN1C(=O)C(Nc2cc(Cl)c(O)c(Cl)c2)=C(c2ccc(Cl)cc2)C1=O [SB-404321] | 0% | 7% | 0% | 0% | 0% | 30% | 0% | 0% | 0% | 0% | 2% | 0% | 34% | 0% | 5% | 0% | 5% | 0% | 0% | 0%
O=C(Nc1n[nH]c2nc(-c3ccccc3)c(Cl)cc12)C1CC1 [SB-734909] | 23% | 11% | 0% | 0% | 2% | 13% | 6% | 11% | 0% | 0% | 0% | 23% | 0% | 0% | 7% | 0% | 0% | 30% | 46% | 97%
COC(=O)c1c(-c2ccccc2)c2cc(C)ccc2c(=O)n1Cc1ccccc1 | 0% | 0% | 0% | 0% | 0% | 100% | 0% | 0% | 0% | 24% | 20% | 1% | 0% | 10% | 0% | 0% | 0% | 0% | 42% | 90%
COc1ccc(-c2cc3c(C)nc(N)nc3n([C@H]3CC[C@H](OCCO)CC3)c2=O)cn1 | 0% | 0% | 22% | 0% | 0% | 0% | 21% | 0% | 0% | 0% | 1% | 0% | 0% | 0% | 0% | 0% | 3% | 0% | 0% | 1%
Nc1n[nH]c2nnc(-c3ccccc3)c(-c3ccccc3)c12 [GW554060] | 0% | 0% | 0% | 0% | 0% | 100% | 28% | 0% | 9% | 0% | 0% | 0% | 0% | 0% | 0% | 0% | 0% | 20% | 0% | 2%
COc1cc2ncn(-c3cc(OCc4ccc(S(C)(=O)=O)cc4)c(C(N)=O)s3)c2cc1OC [GW869979] | 14% | 20% | 1% | 0% | 0% | 7% | 45% | 4% | 25% | 0% | 0% | 0% | 0% | 0% | 0% | 19% | 0% | 26% | 30% | 11%
FC(F)(F)c1ccc(-c2ncn(CCCN3CCOCC3)c2-c2ccncc2)cc1 [SB-217780] | 0% | 9% | 0% | 10% | 33% | 0% | 26% | 35% | 5% | 20% | 34% | 12% | 21% | 17% | 0% | 10% | 0% | 20% | 34% | 32%
COc1cc(Nc2nccc(N3CCC(NC(=O)C4COc5ccccc5O4)C3)n2)cc(OC)c1OC (stereo not drawn) [GSK1379761] | 7% | 97.3% | 21% | 49% | 37% | 42% | 28% | 5% | 2% | 0% | 0% | 10% | 0% | 0% | 3% | 4% | 0% | 10% | 1% | 45%
COC(=O)c1c(-c2ccccc2)c2cc(Br)ccc2c(=O)n1Cc1ccc(S(C)(=O)=O)cc1 | 17% | 0% | 20% | 3% | 6% | 0% | 15% | 0% | 4% | 24% | 17% | 26% | 6% | 35% | 2% | 23% | 5% | 0% | 8% | 73%
COc1cc2nccc(Nc3ccc(OCc4ccc(NC(C)=O)cc4)cc3)c2cc1OC.Cl [GW440135] | 0% | 0% | 0% | 100% | 94.8% | 16% | 24% | 10% | 0% | 0% | 0% | 0% | 9% | 0% | 0% | 9% | 0% | 0% | 93.1% | 99.6%
CCS(=O)(=O)c1ccc(OC)c(Nc2ncc(-c3ccc(F)cc3)o2)c1.Cl [GW591947] | 0% | 9% | 0% | 0% | 11% | 0% | 5% | 22% | 4% | 0% | 13% | 0% | 0% | 0% | 14% | 4% | 0% | 16% | 0% | 24%
COc1cc2ncn(-c3cc(OCCCc4ccccc4)c(C(N)=O)s3)c2cc1OC [GSK205189] | 0% | 0% | 0% | 0% | 6% | 0% | 0% | 0% | 2% | 36% | 26% | 6% | 0% | 0% | 0% | 0% | 0% | 19% | 0% | 25%
Cc1nn2c(=O)cc(N3CCOCC3)nc2n1Cc1cccc(Cl)c1Cl [GSK2342769] | 9% | 0% | 0% | 0% | 0% | 0% | 12% | 0% | 8% | 9% | 2% | 0% | 0% | 0% | 0% | 4% | 0% | 15% | 0% | 16%
Nc1ncnc2c1ncn2-c1ccc(Cl)cc1 [AH2635] | 0% | 12% | 0% | 0% | 0% | 89% | 27% | 0% | 0% | 4% | 0% | 7% | 0% | 0% | 6% | 0% | 0% | 0% | 38% | 86%
Cc1ccc(-c2ccc3c(ccc4sc5c(c43)NC[C@@H](C)N=C5N(C)C)n2)cn1 | 0% | 0% | 0% | 0% | 0% | 0% | 0% | 0% | 0% | 0% | 0% | 0% | 0% | 0% | 10% | 0% | 0% | 9% | 0% | 0%
COC(=O)c1c(-c2ccccc2)c2cc(Br)ccc2c(=O)n1Cc1ccc(NC(=O)CCC(=O)O)cc1 | 1% | 0% | 7% | 18% | 11% | 0% | 2% | 0% | 14% | 15% | 17% | 0% | 2% | 18% | 2% | 15% | 7% | 0% | 16% | 57%
Nc1ncnc2c1ncn2-c1cccc(F)c1 [SKF-97560] | 21% | 25% | 0% | 0% | 0% | 18% | 48% | 0% | 28% | 5% | 0% | 0% | 5% | 12% | 3% | 27% | 1% | 10% | 43% | 58%
COc1cc2ncn(-c3cc(OCc4ccncc4Br)c(C(N)=O)s3)c2cc1OC [GW854278] | 0% | 2% | 0% | 0% | 0% | 25% | 10% | 0% | 0% | 1% | 14% | 0% | 8% | 12% | 16% | 0% | 14% | 5% | 39% | 58%
Nc1n[nH]c2ncc(-c3ccccc3)cc12 [SB-517081] | 26% | 9% | 0% | 0% | 7% | 0% | 28% | 13% | 0% | 7% | 17% | 0% | 0% | 0% | 0% | 3% | 0% | 31% | 51% | 97.3%
O=C(NCCNc1ccnc(Nc2ccc(F)cc2)n1)Nc1ccc2c(c1)OCO2 [GSK1379882] | 0% | 15% | 0% | 0% | 12% | 22% | 18% | 0% | 0% | 0% | 0% | 0% | 0% | 12% | 7% | 14% | 0% | 0% | 6% | 53%
CCS(=O)c1ccc(-c2coc3ccc(-c4nnc(C)o4)cc23)cc1 (stereo not drawn) | 0% | 0% | 0% | 0% | 0% | 0% | 11% | 0% | 0% | 0% | 0% | 33% | 0% | 20% | 0% | 0% | 0% | 2% | 0% | 0%
CCC(=O)c1c(-c2ccccc2)c2cc(Cl)ccc2c(=O)n1Cc1cc(S(C)(=O)=O)n(CC(F)F)n1 | 0% | 0% | 0% | 0% | 0% | 0% | 0% | 0% | 0% | 0% | 0% | 0% | 0% | 0% | 0% | 0% | 4% | 0% | 0% | 0%
COc1ccc(-c2cc3c(C)nc(N)nc3n([C@H]3CC[C@H](O)CC3)c2=O)cn1 | 0% | 0% | 0% | 0% | 0% | 2% | 0% | 13% | 0% | 7% | 11% | 0% | 21% | 0% | 0% | 0% | 0% | 0% | 0% | 0%
